# From PubChem BioAssay AID1159580 (chemical genetic matrix, 2015)
# “And” between values parts separate entries of the source, which are not always exact repeats. Equal entries are not always repeated. About 2,000 (36%) of roughly 5,500 compounds were called active. Not shown: some 18% with an inconclusive outcome. This is one part of the list. Values without a mark were called inactive. Rule as the data show it: active = normalized growth mostly below about 0.91 (no sharp cut-off); inconclusive = no clear call, values can overlap the other calls; inactive = mostly above about 0.92.
# Experiment: chemical genetic growth profiling, strain panel (AID 1159580);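 also: tested at 20 µM; growth read once vehicle control cultures reached saturation at 30 °C; 1 = growth at the plate median or of vehicle wells; lower values mean less growth of the strain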
# Settings: growth OD
compound,measurement,setting,value
O=C(/C=C/c1ccc(O)cc1)c1ccc(O)cc1O,normalized growth,"S. cerevisiae deletion strains, locus YJR075W, strain HOC1, stronger effect = lower value",0.985 and 0.976
same,normalized growth,"S. cerevisiae deletion strains, locus YKL009W, strain mrt4, stronger effect = lower value",0.947
same,normalized growth,"S. cerevisiae deletion strains, locus YKL068W, stronger effect = lower value",0.95
same,normalized growth,"S. cerevisiae deletion strains, locus YKL085W, strain MDH1 (second series), stronger effect = lower value",0.965
same,normalized growth,"S. cerevisiae deletion strains, locus YKL085W, strain MDH1, stronger effect = lower value",0.965
same,normalized growth,"S. cerevisiae deletion strains, locus YKL160W, strain elf1, stronger effect = lower value",0.988
same,normalized growth,"S. cerevisiae deletion strains, locus YKL190W, strain CNB1, stronger effect = lower value",0.993
same,normalized growth,"S. cerevisiae deletion strains, locus YKR001C, strain vps1, stronger effect = lower value",0.887 (active)
same,normalized growth,"S. cerevisiae deletion strains, locus YKR026C, strain gcn3, stronger effect = lower value",1.01
same,normalized growth,"S. cerevisiae deletion strains, locus YKR091W, strain srl3, stronger effect = lower value",1.01
same,normalized growth,"S. cerevisiae deletion strains, locus YLL001W, strain dnm1, stronger effect = lower value",1.01
same,normalized growth,"S. cerevisiae deletion strains, locus YLL026W, stronger effect = lower value",1
same,normalized growth,"S. cerevisiae deletion strains, locus YLL041C, strain sdh2, stronger effect = lower value",1.01
same,normalized growth,"S. cerevisiae deletion strains, locus YLR027C, strain aat2, stronger effect = lower value",0.978
same,normalized growth,"S. cerevisiae deletion strains, locus YLR039C, strain RIC1, stronger effect = lower value",0.942
same,normalized growth,"S. cerevisiae deletion strains, locus YLR058C, strain SHM2, stronger effect = lower value",1.01
same,normalized growth,"S. cerevisiae deletion strains, locus YLR102C, strain apc9, stronger effect = lower value",0.953
same,normalized growth,"S. cerevisiae deletion strains, locus YLR113W, strain HOG1, stronger effect = lower value",0.927
same,normalized growth,"S. cerevisiae deletion strains, locus YLR221C, strain rsa3, stronger effect = lower value",0.987
same,normalized growth,"S. cerevisiae deletion strains, locus YLR258W, strain gsy2, stronger effect = lower value",1.01
same,normalized growth,"S. cerevisiae deletion strains, locus YLR262C, strain YPT6 (second series), stronger effect = lower value",1.02
same,normalized growth,"S. cerevisiae deletion strains, locus YLR262C, strain YPT6, stronger effect = lower value",1.02
same,normalized growth,"S. cerevisiae deletion strains, locus YLR268W, strain sec22, stronger effect = lower value",0.957
same,normalized growth,"S. cerevisiae deletion strains, locus YLR320W, strain mms22, stronger effect = lower value",1.01
same,normalized growth,"S. cerevisiae deletion strains, locus YLR330W, strain CHS5, stronger effect = lower value",0.985
same,normalized growth,"S. cerevisiae deletion strains, locus YLR342W, strain FKS1 (second series), stronger effect = lower value",0.981
same,normalized growth,"S. cerevisiae deletion strains, locus YLR342W, strain FKS1, stronger effect = lower value",1
same,normalized growth,"S. cerevisiae deletion strains, locus YLR357W, strain rsc2, stronger effect = lower value",0.997
same,normalized growth,"S. cerevisiae deletion strains, locus YLR370C, strain arc18, stronger effect = lower value",1.02
same,normalized growth,"S. cerevisiae deletion strains, locus YLR371W, strain rom2, stronger effect = lower value",0.9 (active)
same,normalized growth,"S. cerevisiae deletion strains, locus YLR384C, strain iki3, stronger effect = lower value",1.01
same,normalized growth,"S. cerevisiae deletion strains, locus YLR418C, strain cdc73, stronger effect = lower value",0.86
same,normalized growth,"S. cerevisiae deletion strains, locus YML016C, strain PPZ1, stronger effect = lower value",0.986
same,normalized growth,"S. cerevisiae deletion strains, locus YML032C, strain rad52, stronger effect = lower value",0.984
same,normalized growth,"S. cerevisiae deletion strains, locus YML120C, strain ndi1, stronger effect = lower value",0.995
same,normalized growth,"S. cerevisiae deletion strains, locus YML124C, strain tub3, stronger effect = lower value",0.964
same,normalized growth,"S. cerevisiae deletion strains, locus YMR058W, strain fet3, stronger effect = lower value",1.02
same,normalized growth,"S. cerevisiae deletion strains, locus YMR078C, strain ctf18, stronger effect = lower value",0.954
same,normalized growth,"S. cerevisiae deletion strains, locus YMR125W, strain sto1, stronger effect = lower value",0.992
same,normalized growth,"S. cerevisiae deletion strains, locus YMR129W, stronger effect = lower value",1.03
same,normalized growth,"S. cerevisiae deletion strains, locus YMR205C, strain PFK2, stronger effect = lower value",0.967
same,normalized growth,"S. cerevisiae deletion strains, locus YMR223W, strain ubp8, stronger effect = lower value",0.967
same,normalized growth,"S. cerevisiae deletion strains, locus YMR231W, strain pep5, stronger effect = lower value",1.01
same,normalized growth,"S. cerevisiae deletion strains, locus YMR263W, strain SAP30, stronger effect = lower value",0.989
same,normalized growth,"S. cerevisiae deletion strains, locus YMR307W, strain GAS1, stronger effect = lower value",1.08
same,normalized growth,"S. cerevisiae deletion strains, locus YNL067W, strain RPL9B, stronger effect = lower value",1.01
same,normalized growth,"S. cerevisiae deletion strains, locus YNL071W, strain lat1, stronger effect = lower value",0.996
same,normalized growth,"S. cerevisiae deletion strains, locus YNL128W, strain TEP1, stronger effect = lower value",0.964
same,normalized growth,"S. cerevisiae deletion strains, locus YNL153C, strain GIM3, stronger effect = lower value",1.03
same,normalized growth,"S. cerevisiae deletion strains, locus YNL175C, strain NOP13, stronger effect = lower value",0.979
same,normalized growth,"S. cerevisiae deletion strains, locus YNL183C, strain NPR1, stronger effect = lower value",0.944
same,normalized growth,"S. cerevisiae deletion strains, locus YNL197C, strain WHI3, stronger effect = lower value",0.992
same,normalized growth,"S. cerevisiae deletion strains, locus YNL209W, strain ssb2, stronger effect = lower value",1
same,normalized growth,"S. cerevisiae deletion strains, locus YNL224C, strain SQS1, stronger effect = lower value",0.976
same,normalized growth,"S. cerevisiae deletion strains, locus YNL233W, strain BNI4, stronger effect = lower value",0.975
same,normalized growth,"S. cerevisiae deletion strains, locus YNL248C, strain rpa49, stronger effect = lower value",1.04
same,normalized growth,"S. cerevisiae deletion strains, locus YNL250W, strain rad50, stronger effect = lower value",0.961
same,normalized growth,"S. cerevisiae deletion strains, locus YNL271C, strain bni1, stronger effect = lower value",0.965
same,normalized growth,"S. cerevisiae deletion strains, locus YNL298W, strain CLA4, stronger effect = lower value",0.99
same,normalized growth,"S. cerevisiae deletion strains, locus YNL307C, strain MCK1, stronger effect = lower value",0.968
same,normalized growth,"S. cerevisiae deletion strains, locus YNL322C, strain KRE1 (second series), stronger effect = lower value",1
same,normalized growth,"S. cerevisiae deletion strains, locus YNR049C, strain mso1, stronger effect = lower value",1.01
same,normalized growth,"S. cerevisiae deletion strains, locus YNR052C, strain pop2, stronger effect = lower value",1.01
same,normalized growth,"S. cerevisiae deletion strains, locus YOL012C, strain htz1",1.77
same,normalized growth,"S. cerevisiae deletion strains, locus YOL147C, strain pex11, stronger effect = lower value",0.969
same,normalized growth,"S. cerevisiae deletion strains, locus YOR001W, strain rrp6, stronger effect = lower value",1.02
same,normalized growth,"S. cerevisiae deletion strains, locus YOR061W, strain CKA2, stronger effect = lower value",0.988
same,normalized growth,"S. cerevisiae deletion strains, locus YOR069W, strain VPS5, stronger effect = lower value",0.976
same,normalized growth,"S. cerevisiae deletion strains, locus YOR070C, strain gyp1, stronger effect = lower value",1
same,normalized growth,"S. cerevisiae deletion strains, locus YOR080W, strain dia2, stronger effect = lower value",1.01
same,normalized growth,"S. cerevisiae deletion strains, locus YOR083W, strain WHI5 (second series), stronger effect = lower value",0.982
same,normalized growth,"S. cerevisiae deletion strains, locus YOR083W, strain WHI5, stronger effect = lower value",0.974
same,normalized growth,"S. cerevisiae deletion strains, locus YOR106W, strain vam3, stronger effect = lower value",0.988
same,normalized growth,"S. cerevisiae deletion strains, locus YOR136W, strain idh2, stronger effect = lower value",0.974
same,normalized growth,"S. cerevisiae deletion strains, locus YOR144C, strain elg1, stronger effect = lower value",0.99
same,normalized growth,"S. cerevisiae deletion strains, locus YOR184W, strain ser1, stronger effect = lower value",0.93
same,normalized growth,"S. cerevisiae deletion strains, locus YOR231W, strain MKK1, stronger effect = lower value",0.874
same,normalized growth,"S. cerevisiae deletion strains, locus YOR265W, strain rbl2, stronger effect = lower value",1.02
same,normalized growth,"S. cerevisiae deletion strains, locus YOR270C, strain vph1, stronger effect = lower value",1.04
same,normalized growth,"S. cerevisiae deletion strains, locus YOR290C, strain snf2, stronger effect = lower value",0.976
same,normalized growth,"S. cerevisiae deletion strains, locus YOR316C, strain cot1, stronger effect = lower value",0.962
same,normalized growth,"S. cerevisiae deletion strains, locus YPL051W, strain arl3, stronger effect = lower value",0.975
same,normalized growth,"S. cerevisiae deletion strains, locus YPL055C, strain LGE1, stronger effect = lower value",0.977
same,normalized growth,"S. cerevisiae deletion strains, locus YPL078C, strain atp4, stronger effect = lower value",0.99
same,normalized growth,"S. cerevisiae deletion strains, locus YPL106C, strain sse1, stronger effect = lower value",0.982
same,normalized growth,"S. cerevisiae deletion strains, locus YPL240C, strain hsp82, stronger effect = lower value",1.01
same,normalized growth,"S. cerevisiae deletion strains, locus YPL256C, strain CLN2, stronger effect = lower value",0.877
same,normalized growth,"S. cerevisiae deletion strains, locus YPR119W, strain clb2, stronger effect = lower value",0.949
same,normalized growth,"S. cerevisiae deletion strains, locus YPR141C, strain kar3, stronger effect = lower value",0.972
same,normalized growth,"S. cerevisiae deletion strains, locus YPR163C, strain tif3, stronger effect = lower value",0.976
same,normalized growth,"S. cerevisiae deletion strains, locus YPR167C, strain met16, stronger effect = lower value",0.966
same,normalized growth,"S. cerevisiae deletion strains, strain wtn01, stronger effect = lower value",0.94
same,normalized growth,"S. cerevisiae strains, strain wild type, stronger effect = lower value",0.991
